According to PubChem BioAssay:
Records with an inconclusive call do not appear. Active and inactive are the calls of the source.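 The calls were made as follows, unless noted: active = response below a set limit, under 55% cells CD8-positive and vesicle-bound, and CD8 cells' 90th-percentile brightness under 279; inactive = the rest.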

Experiments:
[1] = yeast TOR pathway RPL19A-GFP modulators, primary screen, cell-based, S. cerevisiae, multiplex flow cytometry (AID 1862; in the data active = percent of DMSO control GFP below about 86%;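 also: lower values mimic rapamycin by blocking the RPL19A rise seen in DMSO cells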); conditions: S. cerevisiae RPL19A-GFP strain, flow cytometry fluorescence, 3 h; at 10 µM; stronger effect = lower value
[2] = modulators of MEP2-GFP levels in yeast, primary screen, S. cerevisiae, multiplex flow cytometry (AID 1867;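 active = GFP response, as percent of the DMSO control, above the screen-wide mean plus 3 SD, about 139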;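 also: median GFP channel fluorescence of barcode-gated MEP2-GFP cells measured by flow cytometry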); conditions: S. cerevisiae MEP2-GFP strain, 3 h, at 10 µM, stronger effect = higher value, 100% means same as DMSO wells
[3] = modulators of CIT2-GFP expression in yeast, primary screen, S. cerevisiae, GFP fusion, multiplex flow cytometry (AID 1870;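 active = percent response above a set limit, the screen-wide mean plus 3 SD, cut at about 130% in these data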;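 also: barcoded CIT2-GFP strain pooled with four other GFP strains with rapamycin as positive control; median GFP fluorescence per well over plate mean of DMSO wells so 100% = DMSO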); conditions: 3 h, at 10 µM, stronger effect = higher value
[4] = modulators of LAP4-GFP expression in yeast, primary screen, S. cerevisiae, multiplex flow cytometry (AID 1873;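 active = GFP signal, as percent of the solvent control, above the screen mean plus 3 SD, about 149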); conditions: 3 h, at 10 µM, stronger effect = higher value
[5] = modulators of AGP1-GFP expression in yeast TOR pathway, primary screen, cell-based, multiplex flow cytometry, S. cerevisiae (AID 1887;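 active = GFP signal above the screen-wide mean plus 3 SD, that is over about 124.5% of the solvent control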;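 also: AGP1-GFP fusion strain of S. cerevisiae within a five-strain barcoded multiplex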); conditions: 3 h, at 10 µM, stronger effect = higher value
[6] = inhibitors of CD8+ T cell-vesicle binding, pilot screen, LFA-1/ICAM-1 modulator project, MLPCN validation set, flow cytometry (AID 2523); conditions: 2C mouse CD8+ T cells, at 7 µM, stronger effect = lower value; double positive events: measured here: CD8+/vesicle+ event percentage;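 as to vesicle binding response: mean PE anti-B7-1 fluorescence of CD8+ cells relative to row control; 100% = QL9-loaded vesicles with DMSO vehicle in the same plate row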
[7] = target: Integrin beta-1 (Homo sapiens) + Integrin alpha-4 (Homo sapiens) (UniProt P13612+P05556); test: inhibition of HUTS-21 binding to VLA-4, pilot screen, VLA-4 allosteric modulator project, U937 cells, HUTS-21 mAb, flow cytometry, validation set (AID 2674;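 active = inhibition above 50%, about 3 SD of the validation set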;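 also: antibody binding induced by the VLA-4 ligand LDV present at three times its Kd; 0% = LDV ligand with antibody and no compound and 100% = antibody without LDV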); conditions: HUTS-21 LIBS mAb binding, at 6.7 µM, stronger effect = higher value, binding induced by LDV ligand
[8] = superoxide lowering in aged yeast cells, pilot screen, validation compound set (AID 2706;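 active = superoxide response below 65% of plate, a cut near 3 SD across the whole screen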;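 also: yeast exposed to compound for one week at 30 degrees C before staining; 100% = mean of all compound wells on the same plate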); conditions: S. cerevisiae aging, superoxide DHE fluorescence; at 10 µM; stronger effect = lower value
[9] = target: Beta-adrenergic receptor kinase 1 (Homo sapiens) (UniProt P25098); test: GRK2 binders displacing RNA aptamer, biochemical, validation, human GRK2, bead flow cytometry (AID 488806;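 active = aptamer binding inhibition above 30%, about 3 SD of noise from non-fluorescent compounds; inactive = inhibition at or below 30%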); conditions: bead-bound GRK2, FAM-aptamer displacement, at 10 µM, stronger effect = higher value
[10] = target: Beta-2 adrenergic receptor (Homo sapiens) (UniProt P07550); test: beta2AR agonists driving receptor internalization, pilot screen, cell-based, FAP fluorogen, flow cytometry, validation set (AID 504459;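 active = percent response above 42, roughly 3 SD of non-fluorescent test compounds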;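 also: agonist-driven loss of surface beta2AR via internalization measured by FAP dye flow cytometry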); conditions: Am2.2-beta2AR cells, FAP surface receptor flow cytometry; at 10 µM; stronger effect = higher value
[11] = target: AP-2 complex subunit beta (Homo sapiens) (UniProt P63010); test: inhibitors of arrestin peptide binding to AP2, pilot screen, biochemical, validation set, GST-AP2 beads, flow cytometry (AID 504541;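 active = inhibition above 54%, about 3 SD of non-fluorescent compounds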;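 also: AP2 carries R879A mutation and is captured from E. coli lysate; bead-bound FITC arrestin peptide fluorescence measuring arrestin peptide binding to AP2; 0% = DMSO wells and 100% = excess unlabeled arrestin peptide control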); conditions: FITC arrestin peptide, at 10 µM, stronger effect = higher value, AP2 beta2 appendage fragment, R879A mutant
[12] = yeast V-ATPase proton transport modulators, S. cerevisiae, pHLuorin, HTS validation (AID 504600; in the data active = response above about 15%;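 also: plate controls were DMSO for no effect and reference compound for full effect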); conditions: S. cerevisiae pHLuorin cytosolic pH, at 10 µM, stronger effect = higher value
[13] = tested on: anti-desmoglein-3 scFv antibody binding to human DSG3; test: inhibitors of anti-DSG3 scFv binding to DSG3, pilot screen, biochemical, validation compound set, bead-based, flow cytometry (AID 588368;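 active = binding below the plate cutoff, the plate median minus 3 SD, with a reading above zero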;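 also: signal is the median channel fluorescence of bead-bound GFP antibody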); conditions: Protein G beads, DSG3-Fc, scFv-GFP binding, at 10 µM, stronger effect = lower value
[14] = inhibitors of fungal efflux pumps CDR1, CDR2, MDR1, pilot screen, validation compound set, multiplex, phenotypic (AID 588506;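 active = efflux inhibition above 0.42, the validation set average plus 4 SD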;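 also: Nile Red retained in cells so higher fluorescence means more efflux inhibition; 0 = negative control wells and 1 = enniatin B 25 µM full block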); conditions: S. cerevisiae pump-expressing triplex, Nile Red efflux flow cytometry; at 10 µM; stronger effect = higher value; the pumps come from Candida albicans
[15] = target: ATP-binding cassette sub-family B member 6 (Homo sapiens) (UniProt Q9NP58); test: ABCB6 transporter inhibitors, pilot screen, K562-ABCB6 cells, flow cytometry, validation set (AID 588550;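 active = inhibition above the screen-wide mean plus 3 SD, about 51%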;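 also: 0% = DMSO wells and 100% = benzethonium chloride 70 µM positive control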); conditions: K562-ABCB6 porphyrin accumulation, 1 h, at 10 µM, stronger effect = higher value
[16] = promoters of myeloid differentiation in arrested cells, primary screen, cell-based, GFP/MAC1 double positive, flow cytometry, validation set (AID 588685;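 active = differentiation response of at least 50%, scaled between solvent and reference control, from cells with both markers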;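 also: compound exposure lasts four days before antibody staining and flow analysis; 0% = DMSO wells and 100% = 5 µM fulvestrant positive control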); conditions: ER-HoxA9 marrow cells, stronger effect = higher value, normalized: vehicle 0, fulvestrant 100

Chain of Integrin beta-1 (Homo sapiens) + Integrin alpha-4 (Homo sapiens) (P05556 whole entry, looked up): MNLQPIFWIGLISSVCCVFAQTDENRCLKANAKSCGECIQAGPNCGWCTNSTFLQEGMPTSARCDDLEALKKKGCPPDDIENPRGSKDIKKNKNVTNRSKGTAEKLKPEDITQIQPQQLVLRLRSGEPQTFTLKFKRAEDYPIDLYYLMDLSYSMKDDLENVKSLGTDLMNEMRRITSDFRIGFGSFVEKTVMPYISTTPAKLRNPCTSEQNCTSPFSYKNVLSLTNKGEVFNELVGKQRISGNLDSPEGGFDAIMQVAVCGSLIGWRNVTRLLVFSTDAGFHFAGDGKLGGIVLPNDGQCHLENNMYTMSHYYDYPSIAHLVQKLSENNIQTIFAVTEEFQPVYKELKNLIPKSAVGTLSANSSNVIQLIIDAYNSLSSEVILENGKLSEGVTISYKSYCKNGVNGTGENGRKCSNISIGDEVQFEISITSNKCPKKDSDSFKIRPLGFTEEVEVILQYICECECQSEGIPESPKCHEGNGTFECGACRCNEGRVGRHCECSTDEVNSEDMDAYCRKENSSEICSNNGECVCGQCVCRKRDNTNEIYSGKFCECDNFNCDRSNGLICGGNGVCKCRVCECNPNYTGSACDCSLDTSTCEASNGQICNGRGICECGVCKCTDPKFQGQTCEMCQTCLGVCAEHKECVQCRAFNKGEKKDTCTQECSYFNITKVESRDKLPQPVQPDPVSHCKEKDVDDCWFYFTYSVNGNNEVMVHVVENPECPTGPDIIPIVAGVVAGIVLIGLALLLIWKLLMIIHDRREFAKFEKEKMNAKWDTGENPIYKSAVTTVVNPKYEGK
Chain of Integrin beta-1 (Homo sapiens) + Integrin alpha-4 (Homo sapiens) (P13612 whole entry, looked up): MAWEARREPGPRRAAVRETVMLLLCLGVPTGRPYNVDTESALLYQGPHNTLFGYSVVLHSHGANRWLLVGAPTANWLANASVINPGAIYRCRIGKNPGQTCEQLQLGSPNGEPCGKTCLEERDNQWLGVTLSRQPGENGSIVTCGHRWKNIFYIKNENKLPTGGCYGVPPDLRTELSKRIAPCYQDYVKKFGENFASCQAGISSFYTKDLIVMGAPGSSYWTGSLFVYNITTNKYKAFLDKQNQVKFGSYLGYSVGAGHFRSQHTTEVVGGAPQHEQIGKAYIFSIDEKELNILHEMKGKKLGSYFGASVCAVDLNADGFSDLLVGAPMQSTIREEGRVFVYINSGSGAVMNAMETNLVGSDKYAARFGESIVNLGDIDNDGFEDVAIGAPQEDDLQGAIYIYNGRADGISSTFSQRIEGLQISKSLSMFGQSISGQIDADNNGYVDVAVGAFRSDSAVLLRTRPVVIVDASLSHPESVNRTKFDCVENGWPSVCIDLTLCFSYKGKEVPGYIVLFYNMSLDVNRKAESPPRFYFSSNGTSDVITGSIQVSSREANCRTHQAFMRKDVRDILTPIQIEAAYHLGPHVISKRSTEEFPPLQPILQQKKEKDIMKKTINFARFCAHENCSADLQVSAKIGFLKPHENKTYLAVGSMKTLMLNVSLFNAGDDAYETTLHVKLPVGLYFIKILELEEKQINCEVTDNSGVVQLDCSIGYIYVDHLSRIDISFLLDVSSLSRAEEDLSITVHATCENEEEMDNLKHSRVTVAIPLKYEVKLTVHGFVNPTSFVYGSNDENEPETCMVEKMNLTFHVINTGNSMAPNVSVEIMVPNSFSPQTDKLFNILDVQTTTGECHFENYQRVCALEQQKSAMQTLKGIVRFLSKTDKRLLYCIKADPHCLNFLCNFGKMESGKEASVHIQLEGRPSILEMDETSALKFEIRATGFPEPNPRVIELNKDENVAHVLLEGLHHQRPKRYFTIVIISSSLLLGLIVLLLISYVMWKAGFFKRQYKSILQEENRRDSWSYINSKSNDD
Chain of Beta-adrenergic receptor kinase 1 (Homo sapiens) (P25098 whole entry, looked up): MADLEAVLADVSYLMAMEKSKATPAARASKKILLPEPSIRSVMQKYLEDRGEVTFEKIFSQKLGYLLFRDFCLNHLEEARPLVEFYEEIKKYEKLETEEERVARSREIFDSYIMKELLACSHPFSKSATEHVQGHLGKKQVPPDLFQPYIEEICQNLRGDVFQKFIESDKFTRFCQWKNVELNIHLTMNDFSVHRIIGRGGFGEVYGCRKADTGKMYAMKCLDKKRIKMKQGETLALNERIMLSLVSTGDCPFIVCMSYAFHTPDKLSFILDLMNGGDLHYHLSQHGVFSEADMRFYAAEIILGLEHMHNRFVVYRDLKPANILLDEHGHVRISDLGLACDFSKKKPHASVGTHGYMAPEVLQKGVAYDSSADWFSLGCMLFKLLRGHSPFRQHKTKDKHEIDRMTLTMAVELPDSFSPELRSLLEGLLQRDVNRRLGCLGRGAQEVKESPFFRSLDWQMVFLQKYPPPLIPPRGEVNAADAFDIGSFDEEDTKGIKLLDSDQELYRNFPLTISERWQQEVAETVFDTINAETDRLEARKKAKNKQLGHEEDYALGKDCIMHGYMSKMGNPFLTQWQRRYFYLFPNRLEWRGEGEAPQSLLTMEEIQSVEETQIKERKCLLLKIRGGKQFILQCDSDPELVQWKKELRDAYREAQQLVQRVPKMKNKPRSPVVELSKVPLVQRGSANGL
Chain of Beta-2 adrenergic receptor (Homo sapiens) (P07550 whole entry, looked up): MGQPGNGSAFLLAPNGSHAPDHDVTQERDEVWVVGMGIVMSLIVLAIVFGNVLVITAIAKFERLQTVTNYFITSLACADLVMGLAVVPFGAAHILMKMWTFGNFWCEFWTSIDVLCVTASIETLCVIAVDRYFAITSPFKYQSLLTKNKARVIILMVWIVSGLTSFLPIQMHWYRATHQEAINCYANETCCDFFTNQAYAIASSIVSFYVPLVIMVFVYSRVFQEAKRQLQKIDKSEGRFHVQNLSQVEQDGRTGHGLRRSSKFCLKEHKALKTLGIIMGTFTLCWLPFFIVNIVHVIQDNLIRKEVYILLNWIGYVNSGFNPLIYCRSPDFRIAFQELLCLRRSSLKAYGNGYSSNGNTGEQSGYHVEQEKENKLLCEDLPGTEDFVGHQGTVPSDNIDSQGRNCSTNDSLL
Chain of AP-2 complex subunit beta (Homo sapiens) (P63010 whole entry, looked up, the tested form may be a part, one chain of several): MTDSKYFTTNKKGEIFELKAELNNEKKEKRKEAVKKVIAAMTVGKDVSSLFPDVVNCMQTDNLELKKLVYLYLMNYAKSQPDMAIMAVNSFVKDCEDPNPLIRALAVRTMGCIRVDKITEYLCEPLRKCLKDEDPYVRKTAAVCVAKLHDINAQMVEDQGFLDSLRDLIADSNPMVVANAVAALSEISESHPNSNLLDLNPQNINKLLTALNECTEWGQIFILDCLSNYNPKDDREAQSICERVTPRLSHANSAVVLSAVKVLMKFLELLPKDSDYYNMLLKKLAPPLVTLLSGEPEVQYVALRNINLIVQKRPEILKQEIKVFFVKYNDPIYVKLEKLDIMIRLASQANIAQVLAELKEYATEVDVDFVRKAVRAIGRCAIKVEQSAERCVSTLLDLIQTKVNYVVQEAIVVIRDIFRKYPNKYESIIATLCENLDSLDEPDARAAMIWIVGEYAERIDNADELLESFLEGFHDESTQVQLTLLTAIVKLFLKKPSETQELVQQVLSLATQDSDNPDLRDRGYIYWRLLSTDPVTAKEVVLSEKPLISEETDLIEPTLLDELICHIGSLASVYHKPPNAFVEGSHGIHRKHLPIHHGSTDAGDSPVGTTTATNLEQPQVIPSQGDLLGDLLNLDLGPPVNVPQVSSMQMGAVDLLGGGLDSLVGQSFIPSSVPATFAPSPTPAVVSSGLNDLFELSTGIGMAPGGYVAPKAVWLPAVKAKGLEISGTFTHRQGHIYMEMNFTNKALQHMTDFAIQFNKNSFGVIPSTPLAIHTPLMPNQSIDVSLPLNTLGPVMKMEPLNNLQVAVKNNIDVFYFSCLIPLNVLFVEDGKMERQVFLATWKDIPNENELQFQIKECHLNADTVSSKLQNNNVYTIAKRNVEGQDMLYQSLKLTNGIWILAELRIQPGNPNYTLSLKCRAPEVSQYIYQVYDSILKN
Chain of ATP-binding cassette sub-family B member 6 (Homo sapiens) (Q9NP58 whole entry, looked up): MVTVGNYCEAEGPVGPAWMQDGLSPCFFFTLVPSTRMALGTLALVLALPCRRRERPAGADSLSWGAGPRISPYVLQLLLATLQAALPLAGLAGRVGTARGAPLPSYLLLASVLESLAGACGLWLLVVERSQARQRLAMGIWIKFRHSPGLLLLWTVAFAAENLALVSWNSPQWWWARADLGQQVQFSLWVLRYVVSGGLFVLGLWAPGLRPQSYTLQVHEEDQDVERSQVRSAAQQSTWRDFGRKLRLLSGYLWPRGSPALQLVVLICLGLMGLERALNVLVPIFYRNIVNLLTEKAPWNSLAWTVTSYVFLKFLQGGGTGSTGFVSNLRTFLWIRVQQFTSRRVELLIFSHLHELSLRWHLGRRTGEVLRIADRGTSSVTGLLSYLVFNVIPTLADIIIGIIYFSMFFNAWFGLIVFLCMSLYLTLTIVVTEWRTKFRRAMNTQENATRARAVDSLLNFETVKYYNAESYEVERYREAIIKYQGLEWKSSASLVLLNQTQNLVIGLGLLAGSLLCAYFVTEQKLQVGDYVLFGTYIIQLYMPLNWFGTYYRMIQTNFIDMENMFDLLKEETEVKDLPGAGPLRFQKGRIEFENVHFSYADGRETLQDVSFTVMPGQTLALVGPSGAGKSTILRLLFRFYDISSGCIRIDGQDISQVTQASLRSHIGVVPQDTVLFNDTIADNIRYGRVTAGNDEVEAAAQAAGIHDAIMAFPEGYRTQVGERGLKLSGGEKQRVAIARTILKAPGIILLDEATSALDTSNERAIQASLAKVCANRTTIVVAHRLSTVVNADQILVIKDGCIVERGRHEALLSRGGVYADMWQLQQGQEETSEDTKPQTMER

Structure (SMILES) | percent of DMSO control GFP [1] | GFP response vs DMSO [2] | percent response of DMSO control [3] | GFP response vs DMSO [4] | GFP response, % of DMSO [5] | double positive events [6] [%] | vesicle binding response [6] | inhibition [7] | superoxide response (% of plate) [8] | aptamer binding inhibition [9] | response [10] | inhibition [11] | response [12] | binding (% of control) [13] | efflux inhibition (fraction of control) [14] | inhibition [15] | differentiation response [16]
Cc1cccc2c1CC(C)(C)N/C2=C\C(N)=O | 98.7% (inactive) | 102% (inactive) | 91.8% (inactive) | 103% (inactive) | 104% (inactive) | 63.7 | 148% (inactive) | -217% (inactive) | 99% (inactive) | 0% (inactive) | -10.2% (inactive) | 10.1% (inactive) | -3.68% (inactive) | 113% (inactive) | 0.04 (inactive) | -25% (inactive) | -12.9% (inactive)
CC(=O)N1c2ccccc2C(C)=CC1(C)C | 101% (inactive) | 107% (inactive) | 98.3% (inactive) | 104% (inactive) | 125% (inactive) | 64.4 | 199% (inactive) | -17.3% (inactive) | 112% (inactive) | 2% (inactive) | -23.5% (inactive) | -16.5% (inactive) | -0.45% (inactive) | 109% (inactive) | -0.04 (inactive) | 2% (inactive) | -1.05% (inactive)
COc1ccc2nc(C)cc(Nc3ccccc3O)c2c1 | 94.2% (inactive) | 108% (inactive) | 90.1% (inactive) | 115% (inactive) | 99.4% (inactive) | 58 | 120% (inactive) | -7.25% (inactive) | 91.3% (inactive) | -3% (inactive) | 7.69% (inactive) | 3.21% (inactive) | 1.21% (inactive) | 101% (inactive) | 0.01 (inactive) | 9% (inactive) | -20% (inactive)
C=CCOC(=O)C1=C(C)NC(=O)NC1/C=C/c1ccccc1OC (configuration not stated) | 100% (inactive) | 101% (inactive) | 103% (inactive) | 103% (inactive) | 108% (inactive) | 57.9 | 97% (inactive) | -1.09% (inactive) | 115% (inactive) | 1% (inactive) | -4.89% (inactive) | -14.7% (inactive) | 6.85% (inactive) | 106% (inactive) | -0.03 (inactive) | 9% (inactive) | -1.65% (inactive)
CC(C)C(=O)Nc1c(O)c2ccccc2[nH]c1=O | 95.6% (inactive) | 91.9% (inactive) | 93.9% (inactive) | 151% (active) | 96.6% (inactive) | 62 | 220% (inactive) | 6.4% (inactive) | 111% (inactive) | 0% (inactive) | 7.52% (inactive) | -0.19% (inactive) | -4.44% (inactive) | 96.6% (inactive) | 0.15 (inactive) | 11% (inactive) | -4% (inactive)
Cn1c(=O)c2nc3ccccc3nc2n(C)c1=O | 94.6% (inactive) | 103% (inactive) | 93.9% (inactive) | 112% (inactive) | 94.3% (inactive) | 61.5 | 198% (inactive) | 2.3% (inactive) | 99.2% (inactive) | 0% (inactive) | -7.58% (inactive) | -11.6% (inactive) | 2.81% (inactive) | 101% (inactive) | -0.1 (inactive) | 2% (inactive) | -12% (inactive)
